Unmarked numbers belong to inactive results. For some of these results: Measured potencies and affinities stand elsewhere. Activity calls are given as the source filed them. Unless noted, the rule behind the calls is not given here.

Experimental findings from PubChem BioAssay are described below.

Assay [1] in a line: antimalarial activity against Dd2 strain (AID 2302;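 active = growth inhibition above 50% at the single 2 µM test dose, taken to imply half-maximal potency below 2 µM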;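 note: 0% = DMSO untreated growth and 100% = chloroquine plus artemisinin killed control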). The conditions noted are these: P. falciparum Dd2 in RBCs, LDH growth readout, 72 h; at 2 µM; active compounds read high.
Assay [2] can be described thus: HepG2 cytotoxicity, primary screen, cytotoxicity control for P. falciparum antimalarial project, cell-based, ATP luminescence (AID 2303;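 active = inhibition above 50%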;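 note: 0% = DMSO wells and 100% = digitonin-killed cells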). The conditions noted are these: HepG2 viability, 24-48 h, at 10 µM, active compounds read high.
Assay [3] addresses L-lactate dehydrogenase (Plasmodium falciparum (isolate CDC / Honduras)) (UniProt Q27743). The assay can be described thus: PfLDH activity inhibition – cell lysate, 3D7 strain, counter-screen for P. falciparum growth inhibition project (AID 2304).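 Note: 0% = vehicle and 100% = reference inhibitor.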 The conditions noted are these: P. falciparum 3D7 crude extract, LDH APAD/NBT absorbance; at 2 µM; active compounds read high.
Assay [4] can be described thus: inhibition of 3D7 malaria parasite growth – strain 3D7 (AID 2306).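 Note: 0% = DMSO wells and 100% = chloroquine plus artemisinin control wells.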 Conditions: P. falciparum 3D7 erythrocytic growth, LDH absorbance, 72 h; at 2 µM; active compounds read high.
Assay [5] has as its target Calcium-dependent protein kinase 1 (Plasmodium falciparum (isolate 3D7)) (UniProt P62344). The assay can be described thus: PfCDPK1 kinase inhibitors, biochemical, TCAMS library (AID 1159585; cut-off not given, nearly all actives have IC50 up to about 0.98 µM;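 note: inhibitors leave more ATP so luminescence rises with inhibition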). The conditions noted are these: recombinant PfCDPK1, Kinase-Glo ATP depletion luminescence. On the technique in general: Kinase-Glo measures the ATP left after a reaction by luminescence.

Assay [6] deals with Plasmodium falciparum protein kinase 6 (PK6, PF3D7_1337100) (UniProt Q8IDW1). Nature of the assay: PfPK6 kinase inhibitors, biochemical, TCAMS library (AID 1159586). Conditions: recombinant PfPK6, Kinase-Glo ATP depletion luminescence.
Plasmodium falciparum protein kinase 6 (PK6, PF3D7_1337100), sequence (Q8IDW1 1-305): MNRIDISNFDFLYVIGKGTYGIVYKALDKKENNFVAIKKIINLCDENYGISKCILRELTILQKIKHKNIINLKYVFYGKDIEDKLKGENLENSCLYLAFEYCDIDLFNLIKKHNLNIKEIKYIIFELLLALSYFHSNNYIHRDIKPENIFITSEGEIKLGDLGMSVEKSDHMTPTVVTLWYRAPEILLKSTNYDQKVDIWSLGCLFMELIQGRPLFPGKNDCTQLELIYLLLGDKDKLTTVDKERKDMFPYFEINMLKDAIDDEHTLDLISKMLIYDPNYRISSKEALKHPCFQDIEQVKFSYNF
The target of assay [7] is Protein kinase 7 (PK7), Plasmodium falciparum 3D7 (PF3D7_0213400) (UniProt Q7YTF7). Nature of the assay: inhibition of Plasmodium PK7 catalytic activity – biochemical, TCAMS antimalarial set, Kinase-Glo luminescence (AID 1159587). Conditions: recombinant PfPK7, Kinase-Glo ATP depletion luminescence.
Protein kinase 7 (PK7), Plasmodium falciparum 3D7 (PF3D7_0213400), sequence (Q7YTF7 1-343): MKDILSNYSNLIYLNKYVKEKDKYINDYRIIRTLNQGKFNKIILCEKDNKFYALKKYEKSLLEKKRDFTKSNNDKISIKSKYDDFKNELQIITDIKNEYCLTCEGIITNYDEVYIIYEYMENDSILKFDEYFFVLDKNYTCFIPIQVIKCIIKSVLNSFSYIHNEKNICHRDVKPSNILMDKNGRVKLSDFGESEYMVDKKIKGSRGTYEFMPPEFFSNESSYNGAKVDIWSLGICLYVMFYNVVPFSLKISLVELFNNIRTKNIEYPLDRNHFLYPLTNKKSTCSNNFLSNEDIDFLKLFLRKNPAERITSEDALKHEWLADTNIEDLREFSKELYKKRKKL
The target of assay [8] is Calcium-dependent protein kinase 4 (Plasmodium falciparum (isolate 3D7)) (UniProt Q8IBS5). The assay can be described thus: PfCDPK4 kinase inhibitors, biochemical, TCAMS library (AID 1159588; cut-off not given, nearly all actives have IC50 up to about 0.91 µM). Conditions: recombinant PfCDPK4, Kinase-Glo ATP depletion luminescence.
Calcium-dependent protein kinase 4 (Plasmodium falciparum (isolate 3D7)), sequence (Q8IBS5 whole entry, looked up): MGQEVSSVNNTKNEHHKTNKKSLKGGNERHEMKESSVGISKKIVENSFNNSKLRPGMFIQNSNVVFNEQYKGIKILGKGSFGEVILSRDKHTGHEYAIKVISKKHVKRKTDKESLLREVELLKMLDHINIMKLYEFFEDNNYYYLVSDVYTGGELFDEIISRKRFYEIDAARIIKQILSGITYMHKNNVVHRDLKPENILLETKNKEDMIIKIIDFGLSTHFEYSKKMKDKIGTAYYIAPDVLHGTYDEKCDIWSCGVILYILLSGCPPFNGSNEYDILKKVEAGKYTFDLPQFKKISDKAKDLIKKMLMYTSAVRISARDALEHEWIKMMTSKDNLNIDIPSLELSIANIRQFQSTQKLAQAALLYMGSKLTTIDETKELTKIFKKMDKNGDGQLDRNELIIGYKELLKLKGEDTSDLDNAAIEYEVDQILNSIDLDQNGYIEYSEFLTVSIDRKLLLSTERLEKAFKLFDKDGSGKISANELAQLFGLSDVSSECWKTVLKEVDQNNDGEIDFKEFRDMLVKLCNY

L-lactate dehydrogenase (Plasmodium falciparum (isolate CDC / Honduras)), sequence (Q27743 whole entry, looked up): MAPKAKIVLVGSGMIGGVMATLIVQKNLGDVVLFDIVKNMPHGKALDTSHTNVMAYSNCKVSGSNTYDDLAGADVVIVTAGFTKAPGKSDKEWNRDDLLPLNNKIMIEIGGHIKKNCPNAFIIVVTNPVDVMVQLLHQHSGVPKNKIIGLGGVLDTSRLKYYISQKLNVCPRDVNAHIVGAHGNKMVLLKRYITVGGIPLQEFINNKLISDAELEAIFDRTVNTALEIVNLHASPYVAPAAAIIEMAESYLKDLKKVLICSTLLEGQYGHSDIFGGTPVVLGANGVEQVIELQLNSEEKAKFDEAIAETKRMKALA
Calcium-dependent protein kinase 1 (Plasmodium falciparum (isolate 3D7)), sequence (P62344 whole entry, looked up): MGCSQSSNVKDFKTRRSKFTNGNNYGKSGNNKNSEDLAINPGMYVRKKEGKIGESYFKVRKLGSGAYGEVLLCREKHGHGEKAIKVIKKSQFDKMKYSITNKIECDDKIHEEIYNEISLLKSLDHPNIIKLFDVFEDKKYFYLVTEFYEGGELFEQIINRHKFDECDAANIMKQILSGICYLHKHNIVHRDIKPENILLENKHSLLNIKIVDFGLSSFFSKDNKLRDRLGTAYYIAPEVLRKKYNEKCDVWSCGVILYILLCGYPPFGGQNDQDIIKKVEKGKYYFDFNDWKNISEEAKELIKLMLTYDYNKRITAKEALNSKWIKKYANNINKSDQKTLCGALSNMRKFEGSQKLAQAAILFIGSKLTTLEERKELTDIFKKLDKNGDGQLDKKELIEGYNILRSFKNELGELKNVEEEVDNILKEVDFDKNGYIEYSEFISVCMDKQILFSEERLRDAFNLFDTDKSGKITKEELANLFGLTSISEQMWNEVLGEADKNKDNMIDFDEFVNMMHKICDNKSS

Usually inhibition stands for the drop in the measured response relative to a control, in per cent. Regarding `CCCCOc1c(CCNCCCCNCCc2cc(F)c3ccccc3c2OCCCC)cc(F)c2ccccc12`, the growth inhibition was 78% (active) in assay [1] and 96% (active) in assay [4]. Also, the inhibition is 97% (active) in assay [2] and -3% in assay [3]. Also, the result in assay [5], in assay [6], in assay [7] and in assay [8] was inactive.
As for `COc1ccc(NC(=O)Nc2cc(C)nc3ccccc23)cc1Cl`, the results for the growth inhibition in assay [1] and in assay [4] were 49% and 104% (active), respectively. Further, the results for the inhibition in assay [2] and in assay [3] were 4% and -2%, respectively. Moreover, the outcome in assay [5], in assay [6], in assay [7] and in assay [8] was inactive.
`CCN(CC)CCN(Cc1ccc(-c2ccc(C(F)(F)F)cc2)cc1)C(=O)Cn1c(CCc2cc(F)cc(F)c2F)nc(=O)c2ccccc21`: the results for the growth inhibition in assay [1] and in assay [4] were 77% (active) and 101% (active), respectively. Further, the inhibition in assay [2] was 36%; in assay [3] it was 1%. Further, the result in assay [5], in assay [6], in assay [7] and in assay [8] was inactive.
Consider `O=C(Nc1ccc(Cl)c(C(F)(F)F)c1)c1ccc(C(=O)Nc2ccc(Cl)c(C(F)(F)F)c2)cc1`, for which the figures for the growth inhibition in assay [1] and in assay [4] were 27% and 88% (active), respectively. The figures for the inhibition in assay [2] and in assay [3] were 9% and -2%, respectively. The result in assay [5], in assay [6], in assay [7] and in assay [8] was inactive.
Consider `CN1CCN(Cc2cc(NC(=O)c3ccc(-c4ccc(Cl)cc4Cl)cc3)ccc2-c2ccccc2)CC1`, for which the growth inhibition in assay [1] was 21%; in assay [4], 95% (active). The inhibition was 52% (active) in assay [2] and 3% in assay [3]. The result in assay [5], in assay [6], in assay [7] and in assay [8] was inactive.
